Where “and” joins values, the source holds several entries; their conditions need not be identical. Equal values may be shown once. Compounds without any hit were thinned out: in the full panel of roughly 79,000, 15% have a hit. Calls of active or inactive are those of the source. No stated cut-off is given here; in the data, active means growth inhibition above about 70%; inactive means the rest.
assay: NCI Yeast Anticancer Drug Screen. Data for the bub3 strain (AID 167); details: S. cerevisiae bub3 mutant strain, at 5.0 µM (retest, dose inferred, filed as 0.5), hits give high values
Summary of the method: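 Mutant yeast screening strain plus compound; vehicle-treated cultures serve as the 0% inhibition reference.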

Structure (SMILES)	growth inhibition
CN(C)c1ccc(C2CC(C)(O)Oc3cc4c(cc32)OCO4)cc1 (stereo unspecified)	18% (inactive)
O=P(NC1CCCCC1)(OCc1ccccc1)OCc1ccccc1	3% (inactive)
COc1oc(C(=O)NC2CCCCC2)c(-c2ccc(Cl)cc2)c1S(=O)(=O)c1ccccc1	8% (inactive)
C[Si](C)(C)/C=C/CCNC(C#N)c1ccccc1 (stereo unspecified)	12% (inactive)
CCOc1ccc(NC(=O)C2=C(C)NC(C)=C(C(=O)Nc3ccc(OCC)cc3)C2c2cccc([N+](=O)[O-])c2)cc1	-8% (inactive)
CN(C)CCOC1(Cc2ccc(F)cc2)CCC(C(C)(C)C)CC1 (stereo unspecified)	10% (inactive) and -19% (inactive)
CC1(C)CC(=O)C(/C=N/c2nc(-c3ccccc3)cs2)=C(O)C1	-19% (inactive)
CC(=O)Nc1ccc2c(c1)Cc1cc(N=C3C=CC(=O)O3)ccc1-2	32% (inactive)
O=C1C=C(Cl)C(=O)C(c2ccc(Cl)cc2)=C1	6% (inactive)
CNCCCNc1c2ccccc2nc2cccc([N+](=O)[O-])c12	21% (inactive)
CCCCCCCCCCCC(O)S(=O)(=O)O (stereo unspecified)	0% (inactive)
CC(C)OC(=O)c1ccc(CCc2cc(O)c(Br)cc2O)cc1	4% (inactive)
CCc1cc(O)c(Cl)c(C)c1Cl	21% (inactive)
C(=Nc1ccc(-c2cc(-c3ccccc3)nc3ccc4ccccc4c23)cc1)c1ccccc1	12% (inactive)
CSc1nc(C)c(CCOC(C)=O)c(N=P(c2ccccc2)(c2ccccc2)c2ccccc2)n1	10% (inactive)
CS(=O)(=O)SCc1ccc([N+](=O)[O-])cc1	51% (inactive)

Reference: PubChem BioAssay (NCI)
